Where a name gives a salt, the structure may show the parent alone.
Each compound was assayed on replication-induced senescent mouse newborn dermal fibroblasts (NBF) (assay: relative cell viability of senescent cells (fraction); higher = less killing of senescent cells). Settings: 1 µM; 3 days.
Protocol: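 Replication-induced senescent newborn mouse skin fibroblasts (NBFs) in 24-well plates were treated with a Selleck FDA-approved drug library at 1 µM for 3 days.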

Row | SMILES | relative cell viability
1 | CC(=O)Oc1ccccc1C(=O)Nc1ncc([N+](=O)[O-])s1 [Nitazoxanide] | 0.698
2 | Cc1cn(-c2cc(NC(=O)c3ccc(C)c(Nc4nccc(-c5cccnc5)n4)c3)cc(C(F)(F)F)c2)cn1 [Nilotinib (AMN-107)] | 0.044
3 | C[C@]12C=CC(=O)N[C@@H]1CC[C@@H]1[C@@H]2CC[C@]2(C)[C@@H](C(=O)Nc3cc(C(F)(F)F)ccc3C(F)(F)F)CC[C@@H]12 [Dutasteride] | 0.986
4 | CC(=O)OCC(=O)[C@@]12N=C(C)O[C@@H]1C[C@H]1[C@@H]3CCC4=CC(=O)C=C[C@]4(C)[C@H]3[C@@H](O)C[C@@]12C [Deflazacort] | 1.04
5 | COC(=O)Nc1nc2cc(C(=O)c3ccc(F)cc3)ccc2[nH]1 [Flubendazole] | 0.886
6 | COC(=O)N[C@H](C(=O)N[C@@H](Cc1ccccc1)[C@@H](O)CN(Cc1ccc(-c2ccccn2)cc1)NC(=O)[C@@H](NC(=O)OC)C(C)(C)C)C(C)(C)C [Atazanavir Sulfate] | 0.988
7 | CC(C)[N+]1(C)[C@@H]2CC[C@H]1C[C@@H](OC(=O)C(CO)c1ccccc1)C2 (stereo not given in full) [Ipratropium Bromide] | 0.902
8 | CNC(=O)c1cc(Oc2ccc(NC(=O)Nc3ccc(Cl)c(C(F)(F)F)c3)cc2)ccn1 [Sorafenib Tosylate] | 0.528
9 | CC1(C)O[C@@H]2[C@@H](CO[C@@]3(COS(N)(=O)=O)OC(C)(C)O[C@@H]23)O1 [Topiramate] | 0.921
10 | COc1cc2nccc(Oc3ccc(NC(=O)NC4CC4)c(Cl)c3)c2cc1C(N)=O [Lenvatinib (E7080)] | 0.123
11 | O=C(/C=C/c1cccc(S(=O)(=O)Nc2ccccc2)c1)NO [Belinostat (PXD101)] | 0.941
12 | COc1ccccc1OCC(O)CN1CCN(CC(=O)Nc2c(C)cccc2C)CC1 (stereo not given) [Ranolazine 2HCl] | 0.773
13 | CCc1cc(C(N)=S)ccn1 [Ethionamide] | 0.932
14 | C#CCC(Cc1cnc2nc(N)nc(N)c2n1)c1ccc(C(=O)N[C@@H](CCC(=O)O)C(=O)O)cc1 (stereo not given in full) [Pralatrexate] | 0.863
15 | Nc1nc(Cl)nc2c1ncn2[C@H]1C[C@H](O)[C@@H](CO)O1 [Cladribine] | 0.924
16 | CC1=C(/C=C/C(C)=C/C=C/C(C)=C/C(=O)O)C(C)(C)CCC1 [Tretinoin] | 0.466
17 | COc1cc(Nc2c(C#N)cnc3cc(OCCCN4CCN(C)CC4)c(OC)cc23)c(Cl)cc1Cl [Bosutinib (SKI-606)] | 0.0801
18 | CO[C@H]1C[C@@H]2CC[C@@H](C)[C@@](O)(O2)C(=O)C(=O)N2CCCC[C@H]2C(=O)O[C@H]([C@H](C)C[C@@H]2CC[C@@H](OC(=O)C(C)(CO)CO)[C@H](OC)C2)CC(=O)[C@H](C)/C=C(\C)[C@@H](O)[C@@H](OC)C(=O)[C@H](C)C[C@H](C)/C=C/C=C/C=C/1C | 0.603
19 | CC1COc2c(N3CCN(C)CC3)c(F)cc3c(=O)c(C(=O)O)cn1c23 (stereo not given) [Ofloxacin] | 1
20 | CCCc1nc(C(C)(C)O)c(C(=O)OCc2oc(=O)oc2C)n1Cc1ccc(-c2ccccc2-c2nnn[nH]2)cc1 [Olmesartan Medoxomil] | 0.252

Row | SMILES | relative cell viability
21 | C[C@H]1C[C@H]2[C@@H]3CCC4=CC(=O)C=C[C@]4(C)[C@@]3(F)[C@@H](O)C[C@]2(C)[C@@]1(O)C(=O)CO [Betamethasone] | 0.229
22 | COc1cc(C(=O)NS(=O)(=O)c2ccccc2C)ccc1Cc1cn(C)c2ccc(NC(=O)OC3CCCC3)cc12 [Zafirlukast] | 0.957
23 | COc1ccc2[nH]c([S@@+]([O-])Cc3ncc(C)c(OC)c3C)nc2c1 [NEXIUM (esomeprazole magnesium)] | 1.07
24 | c1ccc2[nH]c(-c3cscn3)nc2c1 [Thiabendazole] | 1.03
25 | C#C[C@]1(O)CC[C@H]2[C@@H]3CCc4cc(O)ccc4[C@H]3CC[C@@]21C [Ethinyl Estradiol] | 0.86
26 | Nc1ccc(O)c(C(=O)O)c1 [Mesalamine] | 0.351
27 | COc1ccc([C@@H]2Sc3ccccc3N(CCN(C)C)C(=O)[C@@H]2OC(C)=O)cc1 [Diltiazem HCl] | 1.09
28 | CN1CCC[C@@H]1CCO[C@](C)(c1ccccc1)c1ccc(Cl)cc1 [Clemastine Fumarate] | 1.07
29 | CCOC(=O)c1ccc(C#Cc2ccc3c(c2)C(C)(C)CCS3)nc1 [Tazarotene] | 1.23
30 | CO[C@H]1C[C@@H]2CC[C@@H](C)[C@@](O)(O2)C(=O)C(=O)N2CCCC[C@H]2C(=O)O[C@H]([C@H](C)C[C@@H]2CC[C@@H](O)[C@H](OC)C2)CC(=O)[C@H](C)/C=C(\C)[C@@H](O)[C@@H](OC)C(=O)[C@H](C)C[C@H](C)/C=C/C=C/C=C/1C [Rapamycin (Sirolimus)] | 0.735
31 | C[C@]1(c2nc3c(C(N)=O)cccc3[nH]2)CCCN1 [Veliparib (ABT-888)] | 0.885
32 | C[C@H]1[C@H](NC(=O)/C(=N\OC(C)(C)C(=O)O)c2csc(N)n2)C(=O)N1S(=O)(=O)O [Aztreonam] | 1.06
33 | CC(C)c1cc(-c2n[nH]c(=O)n2-c2ccc3c(ccn3C)c2)c(O)cc1O [Ganetespib (STA-9090)] | 0.0837
34 | c1ccc(-c2ccc(C(c3ccccc3)n3ccnc3)cc2)cc1 (stereo not given) [Bifonazole] | 0.877
35 | Nc1ncn([C@@H]2O[C@H](CO)[C@@H](O)[C@H]2O)c(=O)n1 [Azacitidine] | 0.436
36 | COc1ccc(C2CNC(=O)C2)cc1OC1CCCC1 (stereo not given) [Rolipram] | 1.07
37 | Cc1cnc(NC(=O)C2=C(O)c3ccccc3S(=O)(=O)N2C)s1 [Meloxicam] | 1.17
38 | [I-].[K+] [Potassium Iodide] | 0.937
39 | COc1cccc2c1C(=O)c1c(O)c3c(c(O)c1C2=O)CC(O)(C(=O)CO)CC3OC1CC(N)C(O)C(C)O1 (stereo not given) [Doxorubicin (Adriamycin) HCl] | 0.957
40 | Nc1ccn([C@H]2CC[C@@H](CO)O2)c(=O)n1 [Zalcitabine] | 0.129
